Source: paper PMC7819943, “Rice protein-binding microarrays: a tool to detect cis-acting elements near promoter regions in rice”
The full ranking holds about 39,000 sequences; the median of “fluorescence intensity (a.u.)” is about 4,300, and the highest 2% start at about 39,000. Many of the other results were omitted from the sample, so the highest values are more common in it than they were.

biological target: T1, OsSMF1 (Oryza sativa, UniProt Q6ZLB0 1-436); test: protein-binding microarray (RPBM); PBS, 2% BSA, 51.3 ng/ul salmon testes DNA, 50 uM zinc acetate, 200 nM TF, 25 C, 1 h; high values mean tight binding; conditions: protein: recombinant; tags: N-terminal polyhistidine and DsRed monomer fusion (pET32a); chain copies: 2; label: CyDye5-dUTP incorporated in the synthesized complementary strand; 3' TTTTT single-stranded linker to array surface; dsDNA, one strand shown
T1 sequence: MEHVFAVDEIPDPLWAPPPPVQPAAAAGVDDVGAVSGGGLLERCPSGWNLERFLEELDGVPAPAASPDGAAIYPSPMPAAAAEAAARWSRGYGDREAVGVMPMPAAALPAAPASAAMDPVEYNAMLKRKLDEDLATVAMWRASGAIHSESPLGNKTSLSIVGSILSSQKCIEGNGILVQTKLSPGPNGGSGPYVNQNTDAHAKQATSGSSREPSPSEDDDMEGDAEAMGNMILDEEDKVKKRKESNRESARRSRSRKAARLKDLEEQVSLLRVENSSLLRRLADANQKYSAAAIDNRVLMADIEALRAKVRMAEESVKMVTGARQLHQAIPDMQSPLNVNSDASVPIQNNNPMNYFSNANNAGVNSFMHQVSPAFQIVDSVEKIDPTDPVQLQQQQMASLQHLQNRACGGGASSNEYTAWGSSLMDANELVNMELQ
In short: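 Transcription factors were each fused at the N-terminus to a polyhistidine tag plus DsRed and expressed in E. coli BL21-CodonPlus before Ni–NTA purification. Binding to a double-stranded custom Agilent array was carried out with 200 nM protein at 25 °C for 1 h in PBS, 2% BSA, salmon testes DNA and 50 µM zinc acetate. The binding signal is per-feature fluorescence intensity, in arbitrary units, on an Axon 4000B scanner.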

Sequence | binding signal
GGAGTAGATATTATCACTAGCTAGTCACACGGACACAGTGCGGAGTCACCTAGTGCAG | 4900 fluorescence intensity (a.u.)
ACCATCTCTCTCTCTCTCTCTGCATGCATATCTTCTCCTCCGGAGTCACCTAGTGCAG | 3210 fluorescence intensity (a.u.)
TATTAATTTCCAAATAAATTGCTATGTCAATGCCACGTCACGGAGTCACCTAGTGCAG | 40900 fluorescence intensity (a.u.)
GACTAATCAAACAATTTCCCTCGCTATTAGTCACTGACAGCGGAGTCACCTAGTGCAG | 3590 fluorescence intensity (a.u.)
CGTATATGTATATATACATACTTTATACACATATATATACCGGAGTCACCTAGTGCAG | 3360 fluorescence intensity (a.u.)
TCAGCGGCAGCCCACCCGACTGGGCCGGTCATCGGCGCCACGGAGTCACCTAGTGCAG | 3470 fluorescence intensity (a.u.)
AGTAGCAAAACCTGTTTGTAGAGGAAATTATTATAGTGTTCGGAGTCACCTAGTGCAG | 53700 fluorescence intensity (a.u.)
GCTTCTGCTGTGGCTGTGCTGAGCTTTCACAGTCACAGCCCGGAGTCACCTAGTGCAG | 3550 fluorescence intensity (a.u.)
CCGATCTCCACCACCACCACCACCACGCGGGCGCGCGCACCGGAGTCACCTAGTGCAG | 4580 fluorescence intensity (a.u.)
CCCATAACTGAATTGTTAATTTTGTCACGCGAGCAACGCACGGAGTCACCTAGTGCAG | 19300 fluorescence intensity (a.u.)
CCAGTACATTTTGTACTACTACTTCGAACGGGCATGGTCGCGGAGTCACCTAGTGCAG | 29700 fluorescence intensity (a.u.)
GCCGCCGCCGCCGCCGCCGCCGCTGTGTGTACGACTACGACGGAGTCACCTAGTGCAG | 3250 fluorescence intensity (a.u.)
GGCGGCAGCGACGGCGGAGGCGAGGGAGGGGAGGCGGCGGCGGAGTCACCTAGTGCAG | 3930 fluorescence intensity (a.u.)
CTCCGTTGTGCTCTGTCTCTCTACCGCCACCATCCACTGCCGGAGTCACCTAGTGCAG | 39200 fluorescence intensity (a.u.)
GACTGTACACATGAAGGAACATATGTGCTGAAATACTGTACGGAGTCACCTAGTGCAG | 26100 fluorescence intensity (a.u.)
TTACTGGTGATATTTATTTTGACAAGTGCTTTTATTTGTACGGAGTCACCTAGTGCAG | 3930 fluorescence intensity (a.u.)
CGAGTTTAGAATCCACACCATGATTACATGTAAACAACGTCGGAGTCACCTAGTGCAG | 44700 fluorescence intensity (a.u.)
GGTAATAGTGTCAACATATTGCATTAAGATGATTGCAGTGCGGAGTCACCTAGTGCAG | 24300 fluorescence intensity (a.u.)
TCTCAACCCTCAGGTAATCTACTGCTGCGCGTGGTGAATCCGGAGTCACCTAGTGCAG | 4080 fluorescence intensity (a.u.)
AGGGAAAGATTCTAACAAATAAAGAAAAGAACAATGCAGCCGGAGTCACCTAGTGCAG | 3260 fluorescence intensity (a.u.)
TGTGTACGTCACATCCTAATTAACATCAACTTGATAAAATCGGAGTCACCTAGTGCAG | 7900 fluorescence intensity (a.u.)

Sequence | binding signal
GCGGAGGTCGACCTTGGCGAGGTCGTCCACGTCCGGGTGCCGGAGTCACCTAGTGCAG | 3340 fluorescence intensity (a.u.)
CCACGCTATCCCATGCGATTCGAGAAGGTTCCACACACACCGGAGTCACCTAGTGCAG | 41300 fluorescence intensity (a.u.)
TCACGCTCTCAACGCTGCTGTGTCACGTCACGTCACGCGCCGGAGTCACCTAGTGCAG | 16400 fluorescence intensity (a.u.)
CCTTTCCCTCTCCACTCTCCACCATCCTCTGCAGCTGACTCGGAGTCACCTAGTGCAG | 3330 fluorescence intensity (a.u.)
CGTTGGCGTCCACCACGGCCACCGCCACGCCGCTCGTGTTCGGAGTCACCTAGTGCAG | 4420 fluorescence intensity (a.u.)
GCGAAAACCCTGCATAAACATAGGAAAACACCAAGTGGGTCGGAGTCACCTAGTGCAG | 3560 fluorescence intensity (a.u.)
AATAATTTTCTCATTTTCTTTAACAGAAGATGACAATGCACGGAGTCACCTAGTGCAG | 34800 fluorescence intensity (a.u.)
GTCCCCGGCCTCGGCGCGCGGCGAGCACCGTGCCGCCCCACGGAGTCACCTAGTGCAG | 24000 fluorescence intensity (a.u.)
GCGCGCGCGTTCTCTAATCGAAGTCGATAGGATAGGAGGACGGAGTCACCTAGTGCAG | 36900 fluorescence intensity (a.u.)
GTCAGTCACCGCCCTGTGGGGCCCACCCACCCGCGCCGTCCGGAGTCACCTAGTGCAG | 9640 fluorescence intensity (a.u.)
TTAGTTGTTCTTGTTCTCTTGGTTGGGACGTGGAGAGTTGCGGAGTCACCTAGTGCAG | 3440 fluorescence intensity (a.u.)
GAGAGAGTGTAGGTTGCCGATGACGTTCCAAATATTGATCCGGAGTCACCTAGTGCAG | 4490 fluorescence intensity (a.u.)
TCGCCAACTCGCGCCCAATCCCGGCTTGACACGTCACCCCCGGAGTCACCTAGTGCAG | 42000 fluorescence intensity (a.u.)
GACACTTACAAGCACTGCGGCGTTACCATTTTATGGAACTCGGAGTCACCTAGTGCAG | 3220 fluorescence intensity (a.u.)
CAGACAGACACAGAGAGATCGATATCAACATGCTTTAGTCCGGAGTCACCTAGTGCAG | 3710 fluorescence intensity (a.u.)
GTTCAGAATGTGGTGGCGACGTAAGGTGATTTGGAAGGCGCGGAGTCACCTAGTGCAG | 43500 fluorescence intensity (a.u.)
GCGTGGAGTGGAGAGTGGAGAGGCATGGGAGGCATGGCAGCGGAGTCACCTAGTGCAG | 42900 fluorescence intensity (a.u.)
AGATCAGCAAGCGAACTGAATTTAATCAAATGTACTAGTACGGAGTCACCTAGTGCAG | 23000 fluorescence intensity (a.u.)
TCACATCCACGTATATTCCCTTCCCCTTCTCCAACCTTTCCGGAGTCACCTAGTGCAG | 9390 fluorescence intensity (a.u.)
GATTCTTCTATGTGGCATGAGGTAACCCTGGGTCGGCTTGCGGAGTCACCTAGTGCAG | 4110 fluorescence intensity (a.u.)
ACGGTCACGGTCCGGCCGCTCTACACGTACGTAGTACGTGCGGAGTCACCTAGTGCAG | 25100 fluorescence intensity (a.u.)
